Shown is part of a subset that was picked to be rich in hits.
Giardia FBPA inh = blocks Giardia fructose-bisphosphate aldolase activity. A8B2U2. purified Giardia FBPA. Potency, µM (titrated, usually from 59.6 µM), for inactives: top-dose activity, negative = inhibition, usual class: inhibitors. actives 0.71% (n = 290,000); note: potency is the fitted concentration of half-maximal effect; % is set by controls: 0 for no effect and ±100 for the full control effect; nearly all actives have a fitted effect of over 55% in size
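Giardia FBPA (40 nM reagent) was preincubated 10 min at RT with compound (up to 57.5 uM final), then substrate plus GAPDH/TPI/NAD/arsenate coupling system with diaphorase/resazurin was added; resorufin fluorescence (525/598 nm) was read after 20 min.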
LmPK inhibitor = inhibitors of Leishmania mexicana pyruvate kinase | Q27686 | purified LmPK, Kinase-Glo ATP luminescence, 1 h | Potency, µM (highest dose often 57.5 µM), inactives show at the highest dose activity change, negative = inhibition, most hits filed as inhibitors | actives 0.37% (n = 290,000) | AID 1721; note: potency is the fitted concentration of half-maximal effect; % is set by controls: 0 for no effect and ±100 for the full control effect
Target sequence (Q27686 whole entry, looked up): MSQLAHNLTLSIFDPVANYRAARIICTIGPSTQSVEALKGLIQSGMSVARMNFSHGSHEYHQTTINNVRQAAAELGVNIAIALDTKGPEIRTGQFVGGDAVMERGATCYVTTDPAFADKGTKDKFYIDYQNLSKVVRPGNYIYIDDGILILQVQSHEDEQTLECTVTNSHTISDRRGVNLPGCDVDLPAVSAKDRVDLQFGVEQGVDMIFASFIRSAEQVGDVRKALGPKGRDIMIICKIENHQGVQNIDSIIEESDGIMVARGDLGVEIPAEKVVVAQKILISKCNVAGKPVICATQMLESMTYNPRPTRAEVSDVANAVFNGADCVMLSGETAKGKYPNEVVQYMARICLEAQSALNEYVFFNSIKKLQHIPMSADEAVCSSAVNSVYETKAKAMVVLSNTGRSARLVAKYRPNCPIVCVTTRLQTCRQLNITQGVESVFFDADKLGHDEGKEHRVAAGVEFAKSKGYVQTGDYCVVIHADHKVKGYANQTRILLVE
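In 50 mM imidazole pH 7.2 with 7 mM MgCl2, LmPK (0.1 nM) turned over PEP (0.5 mM) and ADP (0.1 mM) for 1 h at room temperature. Luciferase read-out of ATP.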
Sm TGR inh = inhibitors of Schistosoma mansoni thioredoxin glutathione reductase; Q962Y6; purified TGR, DTNB reduction, TNB absorbance 405 nm; Potency, µM (top dose mostly 114 µM), for inactives: top-dose activity change, negative = inhibition, hits mostly inhibitors; actives 3% (n = 360,000); AID 485364; note: potency is the fitted concentration of half-maximal effect; % is set by controls: 0 for no effect and ±100 for the full control effect; nearly all actives have a fitted effect of over 60% in size
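First, TGR (20 nM dispensed) and NADPH were mixed with compound. Second, a 15 min room-temperature incubation followed. Third, further NADPH and then DTNB were added to start the reaction. Finally, TNB absorbance was monitored kinetically.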
CHX counter = affects cycloheximide protein synthesis inhibition readout, counter-screen. max response, %. actives 12% (n = 300,000). cell reporter, cycloheximide protein synthesis inhibition counterscreen. AID 2314; in the data active = max response mostly above about 13%, no sharp cut-off; inactive = mostly below about 14%; note: read at 38.3 µM for the half of the compounds with a filed dose; 0% is about no effect
Tb PYK inh = blocks Trypanosoma brucei pyruvate kinase; Q57TT1; TbPYK enzyme, Kinase-Glo Plus ATP luminescence, 45 min; Potency, µM (series often up to 76.8 µM), inactives show at the top dose activity, negative = inhibition, usual class: inhibitors; actives 0.12% (n = 410,000); AID 624173; note: potency is the fitted concentration of half-maximal effect; % is set by controls: 0 for no effect and ±100 for the full control effect; nearly all actives have a fitted effect of over 50% in size
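TbPYK + substrate in 50 mM TEA pH 7.2, 100 mM KCl, 10 mM MgCl2, 0.05% BSA, 0.01% Tween-20; cpd pinned; ADP 130 uM final; 45 min RT; Kinase-Glo Plus 10 min; luminescence endpoint.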
Shiga inhibitor = Shiga toxin inhibition. Vero cells, Shiga toxin protein synthesis inhibition reporter. inhibition, % at 38.7 µM. actives 9.2% (n = 290,000). AID 2315; in the data active = inhibition mostly above about 28%, no sharp cut-off; inactive = mostly below about 43%; note: 0% is about no effect
The depositor's hits bear a star; ? = inconclusive; nt = not tested or not shown; [ ] = another dose, or the depositor's remark. Unless noted, calls come from the whole dose curve; as a rule, active = well fitted curve in the direction sought with a large enough effect; inconclusive = small, poorly fitted or top-dose-only effect, or another doubt; inactive = no such curve, though single readings can be large; an effect the other way counts as inactive or inconclusive.

SMILES	Giardia FBPA inh	LmPK inhibitor	Sm TGR inh	CHX counter	Tb PYK inh	Shiga inhibitor
Cc1ccn2c(Nc3ccc4c(c3)OCCO4)c(-c3ccccc3O)nc2c1	nt	nt	-3%	nt	-6%	nt
N#Cc1ccc(NC(=S)Nc2ccccc2)cc1	-6%	3%	45µM*	-3	-3%	-2
CCCCN(C(=O)c1ccc(-c2ccc(Cl)cc2)o1)c1c(N)n(CCCC)c(=O)[nH]c1=O	nt	nt	-5%	nt	2%	nt
Cc1nnc(SCC(=O)c2cc(C)n(C3CC3)c2C)s1	?	-3%	-19%	81*	-4%	69*
O=C(Nc1c2c(nn1-c1ccccc1)CS(=O)(=O)C2)c1ccco1	nt	2%	0%	6	8%	-22
Cc1ccc(-c2nc(C=Nc3ccccc3)c(O)o2)cc1	-1%	7%	0%	51*	-2%	85*
CC1Cc2cc(S(=O)(=O)CCC(=O)NCc3ccco3)ccc2N1C(=O)C1CC1 (configuration not stated)	0%	6%	40µM*	-6	-6%	-9
CC(=O)/C(=N\Nc1ccc(C)cc1)N1CCOCC1	-4%	-1%	-9%	8	1%	3
COc1ncnc2c1ncn2CCCN(CCCc1ccccc1)CCCn1cnc2c(OC)ncnc21	nt	nt	nt	nt	4%	nt
c1ccc(CN=C2NN=C(c3ccccc3)CS2)cc1	2%	-13%	-17%	55*	-12%	62
Cc1nn(-c2ccccc2)c(C)c1/C=C/C(=O)OCC(=O)NC1CCS(=O)(=O)C1 (configuration not stated)	-2%	0%	3%	16*	2%	22
CC(Cc1ccccc1)NC(=O)c1ccc(N)cc1 (configuration not stated)	-10%	-8%	-1%	37*	-2%	62*
O=C(COc1ccc2ccccc2c1)NC1=NCCS1	-3%	-1%	1%	43*	6%	107*
N/C(=N\OC(=O)COc1ccc2ccccc2c1Br)c1ccncc1	-6%	0%	nt	24*	nt	91*
CCOC(=O)N1CCN(C(=O)c2ccccc2NC(C)=O)CC1	-5%	0%	9%	24*	4%	72
O=C(NC(=S)NC(=O)c1ccccc1F)c1ccccc1F	?	0%	2.8µM*	40*	3%	73*
c1ccc(NCc2nc(-c3ccccc3)no2)cc1	-1%	1%	4%	56*	-2%	155*
O=C1c2ccccc2-c2onc3ccc(Oc4ccccc4)c1c23	?	2%	6.3µM*	-3	-7%	10
Cc1cc(=O)[nH]c(N/N=C/c2ccc(F)cc2)n1	-5%	-16%	8%	13*	3%	9
CC(C)c1ccc(C(=O)Nc2cc(-c3ccccc3F)nn2-c2ccccc2)cc1	nt	nt	0%	nt	3%	nt
O=C(CCn1cnc2ccccc2c1=O)Nc1ccc2c(c1)OCCO2	2%	-2%	9%	14*	1%	73*
CC1=C(C)CC(C(=O)Nc2ccc3c(c2)OCO3)C(C(=O)O)C1 (configuration not stated)	0%	5%	-2%	28*	-23%	41*
CCc1ccc(CSc2nc(-c3ccccc3OC)nc3c2Cc2c(CO)cnc(C)c2O3)cc1	nt	nt	0%	nt	-3%	nt
COc1ccc2c(c1)-c1nc(NC(=O)c3cccs3)sc1CC2	-25%	1%	3%	24*	-8%	75*
O=C1C(Nc2ccccc2)=C/C(=N/S(=O)(=O)c2cccs2)c2ccccc21	?	-19%	?	11	-21%	16
SMILES	Giardia FBPA inh	LmPK inhibitor	Sm TGR inh	CHX counter	Tb PYK inh	Shiga inhibitor
O=C1N=C(N2CCOCC2)S/C1=C/c1cccs1	-1%	-8%	-18%	25*	-13%	20
COCC(=O)Nc1ccc2c(c1)OCO2	-6%	-3%	7%[57.1 µM]	14	5%	12
O=C(COc1ccccc1[N+](=O)[O-])N1CCCc2ccccc21	-17%	-7%	0%	17*	-15%	10
Cc1cc(NC(=O)C(C)C)ncc1NC(=O)c1ccco1	-3%	-7%	-6%	11	nt	5
CCCC1(c2ccsc2)NC(=O)NC1=O (configuration not stated)	nt	nt	nt	nt	-6%	nt
COc1ccc(C(=O)N2CCC3(CC2)CCN(c2ncccn2)CC3)cc1	1%	nt	nt	nt	-8%	nt
N/C(=N\OC(=O)c1ccc(Cl)cc1[N+](=O)[O-])c1ccccn1	-2%	-10%	0%	48*	-11%	118*
COC(=O)[C@@]1(Cc2ccccc2)[C@H]2C(=O)N(C)C(=O)[C@H]2[C@H]2CN=C(SCc3ccc(Cl)cc3)N21	nt	nt	nt	nt	-3%	nt
COc1ccccc1C(=O)CC(=O)c1ccccc1	-19%	-4%	0%	68*	-2%	85*
Cn1cnnc1SCC(=O)Nc1ccc2nc(SCc3ccccc3)sc2c1	2%	-3%	4%	90*	-4%	101*
O=C(Nc1ccc(CN2CCOCC2)cc1)c1ccco1	7%	4%	1%	28*	-2%	51*
O=C(Nc1ccccc1)NN(C(=O)CCl)c1ccccc1	13%	-6%	3.5µM*	14	7%	24
O=C(COC(=O)c1cccs1)NCCC1=CCCCC1	-4%	-7%	-3%	14*	-1%	15
C[C@H]1Cc2c(-c3ccccc3)nc3c(c2CO1)CN(C(=O)c1ccco1)CC3	3%[12.9 µM]	-5%[11.5 µM]	nt	nt	nt	nt
COc1ccc(/C=C2/SC(=S)N(Cc3ccccc3)C2=O)cc1O	-2%	-3%	-7%	13	2%	120*
COc1cc(NC(=O)C2CCN(S(=O)(=O)c3c(C)noc3/C=C/c3cccs3)CC2)cc(OC)c1	nt	nt	18%	nt	1%	nt
COC(=O)c1ccc(N2C(=O)CC(N3CCC(O)(c4ccc(Br)cc4)CC3)C2=O)cc1 (configuration not stated)	?	5%	45µM*	1	-4%	-4
Cc1ccc(CS(=O)(=O)c2ncc(Cl)c(C(=O)Nc3ccc(OC(F)F)cc3)n2)cc1	nt	3%	10µM*	17*	-15%	27
NC(=O)CC1(c2ccccc2)CCCCC1	nt	nt	nt	nt	1%	nt
c1ccc(CNc2nc3c(-c4ccccc4)nnn3c3ccccc23)cc1	nt	nt	-1%	nt	-1%	nt
O=C(OCC(=O)N1CCOCC1)c1ccccc1OCc1ccccc1	nt	nt	5%	nt	-1%	nt
COc1cccc(/C=N\NC(=O)c2ccc(Cn3cc(Br)c([N+](=O)[O-])n3)o2)c1O	8%	6%	2%	44*	2%	56*
O=C(Nc1ccccc1Cl)c1ccc([N+](=O)[O-])o1	-4%	0%	?	60*	0%	110*
CCc1cc2c(cc3c(=O)n(CCCC(=O)NCc4cccc(Br)c4)ncn32)s1	nt	nt	4%	nt	1%	nt
COc1ccc(-c2cccc(C(=O)Nc3cccc(C(=O)O)c3)c2)cc1	24%	-7%	0%	103*	-4%	106*

Bioassay records (PubChem)
